In all, about 65,000 compounds went through this assay and about 360 (0.55%) were called active. Many of the other results were omitted from the sample, so actives are more common in it than they were. A number with no mark means an inactive call.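 The calls were made as follows: active = inhibition above the mean inhibition of all tested compounds plus 3 SD (cut at about 48% in these data); inactive = the rest.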

The values below come from PubChem BioAssay AID525 (The Scripps Research Institute Molecular Screening Center, 2006).

Sequence of Steroidogenic factor 1 (Homo sapiens) (Q13285 whole entry, looked up, the tested form may be a part): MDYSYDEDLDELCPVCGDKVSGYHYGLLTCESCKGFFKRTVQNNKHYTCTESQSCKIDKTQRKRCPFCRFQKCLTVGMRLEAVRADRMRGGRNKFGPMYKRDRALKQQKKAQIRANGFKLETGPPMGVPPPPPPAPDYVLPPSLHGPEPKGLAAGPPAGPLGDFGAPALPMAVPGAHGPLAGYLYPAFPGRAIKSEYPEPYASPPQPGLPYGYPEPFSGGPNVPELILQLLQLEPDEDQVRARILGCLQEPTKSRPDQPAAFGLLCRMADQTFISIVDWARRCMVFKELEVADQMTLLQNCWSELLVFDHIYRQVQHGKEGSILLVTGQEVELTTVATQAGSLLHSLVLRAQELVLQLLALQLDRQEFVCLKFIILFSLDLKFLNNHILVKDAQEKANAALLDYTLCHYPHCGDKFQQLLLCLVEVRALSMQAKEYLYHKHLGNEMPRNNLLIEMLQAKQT

The experiment has as its target Steroidogenic factor 1 (Homo sapiens) (UniProt Q13285). The experiment in a line: suppressors of SF-1 driven luciferase transcription – cell-based, CHO-K1, Gal4-SF-1 LBD, luciferase luminescence, primary screen (AID 525).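 Also: 0% = SF-1 transfected cells with DMSO and 100% = mock-transfected cells lacking SF-1.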 The following applies: CHO-K1 Gal4-SF-1 LBD luciferase reporter; at 10 µM; active compounds read high.
As for `COc1ccccc1N1CC(O)=C(c2nc3ccccc3s2)C1=N`, the inhibition is -13.3%. For the compound `CN(Cc1ccccc1)Cc1ccccc1F`, the inhibition was 9.2%.

With `O=C(CSCc1cccs1)N1CCCC1`, the inhibition was -60.5%. Consider `CCCCOc1ccc(-c2nnc(-c3ccco3)o2)cc1`, for which the inhibition was -23.7%. In the case of `CCCC(CCC(=O)OC)(C(=O)OCC)c1csc(N)n1` (stereo unspecified), the inhibition is -13.3%. For `COc1ccc(-c2cc(C(=O)NC(C(=O)O)C(C)C)c(C)o2)cc1OC` (stereo unspecified), the inhibition was -56.5%. The figure for `CCNC(=O)CCc1nc(-c2ccc(C(C)(C)C)cc2)no1` is 86.4% (active).

Take `COc1ccc(CCNC(=O)CSc2nc(C)nc3c2oc2ccccc23)cc1OC`: the inhibition is -27.3%. On to `NC(=O)CCCC1=NS(=O)(=O)c2ccccc2N1`, for which the inhibition was 10.1%.

With `O=C(c1cccs1)N1CCN(C(=O)N2CCOCC2)CC1`, the inhibition is -0.9%. Take `Fc1ccc2[nH]c3c(N4CCSCC4)ncnc3c2c1`: the inhibition is 58.1% (active). On to `COc1ccc2c(c1)CCc1c(C(=O)N3CCCC3)noc1-2`, for which the inhibition is -55.3%. Turning to `COc1cccc(CN2C(=O)CCC2(C)C(=O)NC2CCCCCC2)c1` (stereo unspecified), the inhibition was -6.9%. For `O=C(NCc1cn2ccsc2n1)Nc1ccc(Cl)cc1`, the inhibition was 1.7%.

Regarding `CC(C)C(=O)Nc1cccc(C(=O)Nc2ccc3c(c2)OCO3)c1`, the inhibition was -55%. For `O=C(Nc1ccccc1F)c1cc(S(=O)(=O)N2CCCCC2)cs1`, the inhibition is 4.9%.

Consider `Cc1cc(C)c(NC(=O)CS(=O)CC(=O)Nc2cccnc2)c(C)c1` (stereo unspecified), for which the inhibition is 2.2%. As to `CSCC[C@H](NC(=O)NCCc1ccc(F)cc1)C(=O)O`, the inhibition is -3.2%.

`CCCNC(=O)C1CC(=O)N(c2ccc(OCC(=O)Nc3cccc(C)c3C)cc2)C1` (stereo unspecified): the inhibition is -1%. On to `COCCN(CC(=O)Nc1ccccc1C)S(=O)(=O)c1ccc(S(=O)(=O)N2CCCC2)cc1`, for which the inhibition was 0.4%. Regarding `COC(=O)Cn1cc(C(=O)c2cccs2)c2ccccc21`, the inhibition was 2.8%. `COCc1cc(C)nc(SCC(=O)Nc2cccc(C)c2)c1C#N`: the inhibition is 2.8%. Regarding `COc1ccc(C)c2sc(=NC(=O)c3ccc(C#N)cc3)n(C)c12`, the inhibition is -42.4%.

For `COc1ccc(-c2noc(-c3cccc(OC)c3OC)n2)cc1OC`, the inhibition was -100%. As for `COC(=O)c1sc(NC(=O)c2ccc(OC)cc2OC)nc1C`, the inhibition is 57.8% (active). As for `Cn1c(-c2ccco2)nc2cc3ccccc3cc21`, the inhibition was 54.3% (active).

For the compound `Cc1ccc(-c2nnc(SC(C)C#N)n2N)cc1` (stereo unspecified), the inhibition was -9.5%.

Turning to `O=S(=O)(Nc1ccc2nc(-c3ccco3)[nH]c2c1)c1ccccc1`, the inhibition is -53.5%.

`Cc1ccsc1C(=O)OCC(=O)c1cc(C)n(CC2CCCO2)c1C` (stereo unspecified): the inhibition is 80.5% (active).

On to `CC(C)OCCCNc1ncnc2c1[nH]c1ccc(F)cc12`, for which the inhibition was 84.1% (active).

For `O=C(CN1CCN(c2ccccn2)CC1)NCc1cccs1`, the inhibition is -7.1%. Take `Fc1ccc2nc(Nc3nc4c(s3)CCCC4)sc2c1`: the inhibition was -90%.

As to `O=C(CN1C(=O)C2C3C=CC(C3)C2C1=O)NCC1COc2ccccc2O1` (stereo unspecified), the inhibition is -7.1%. With `CCOc1cc(C(=S)N2CCOCC2)ccc1O`, the inhibition was 3.9%. As for `COc1ccccc1-c1cc(C(=O)N2CCCCC2)no1`, the inhibition was -82.1%.

With `CCCCOc1ccc(-c2ncc(C(=O)OCC)c(N)n2)cc1`, the inhibition is -49.8%. As for `O=C(Nc1ccc(NC(=O)c2cccs2)cn1)c1ccco1`, the inhibition is -73.3%. For `O=C(Nn1cnc2ccccc2c1=O)c1ccc(F)cc1Cl`, the inhibition is -64.7%.

For the compound `COc1ccccc1Nc1ncnc2c1oc1ccccc12`, the inhibition was -91.8%. The figure for `O=C(Nc1ccc(Cl)cc1)c1ccsn1` is -73.5%; for `CCCCOC(=O)c1[nH]c(C)c(C(=O)OC)c1C` it is -77.7%. For the compound `O=C(O)C1CCCN(S(=O)(=O)c2cccc3cccnc23)C1` (stereo unspecified), the inhibition was -5.7%. Take `CC(C)COC(=O)c1ccc(NC(=O)C2C3C=CC(C3)C2C(=O)O)cc1` (stereo unspecified): the inhibition was -63.7%. The figure for `CC[C@H]1CN2CCc3cc(OC)c(OC)cc3[C@@H]2C[C@@H]1C[C@H]1NCCc2cc(OC)c(OC)cc21` is 96% (active). As to `COC(=O)N1CN(C(=O)OC)CN(C(=O)OC)C1`, the inhibition is -1.7%.

For the compound `O=C(NCc1ccccn1)Nc1ccc(F)cc1`, the inhibition was -14.7%. `COc1cccc(OC)c1C(=O)Nc1nnc(C(C)C)s1`: the inhibition was 5.1%.

As to `Cn1c(NC(=O)c2ccco2)c(-c2ccccc2Cl)c(=O)c2ccccc21`, the inhibition was -7.6%.

With `CC(=O)c1cc(C#N)c(SCC(=O)C(C)(C)C)nc1C`, the inhibition was -57.1%. With `Cc1cc2nc(-c3ccc(NC(=O)c4cccnc4)cc3)oc2cc1C`, the inhibition is -54.8%. In the case of `O=C(NCc1ccccc1)C1C(=O)N(Cc2ccccc2)C(=O)C1C1(O)CCCC1` (stereo unspecified), the inhibition is 4.4%. Regarding `CCc1nnc(NC(=O)c2cccs2)s1`, the inhibition is -50%. On to `NC(=O)C1CC=CCC1C(=O)OCC(Cl)=C(Cl)Cl` (stereo unspecified), for which the inhibition was 38.2%. The same measure for `Cc1cc(NC(=O)c2cc(-c3cccs3)on2)nn1Cc1ccc(Cl)cc1`: 2.7%; for `CCOc1ccccc1NC(=O)CCc1ccc(C)o1`: 14.7%. The figure for `Cc1ccc(C(=O)Nc2nnc(-c3cccs3)s2)cc1C` is -80.9%; for `COc1ccc(-n2ncc3c(N4CCc5ccccc54)ncnc32)cc1` it is -59.8%. On to `CCOC(=O)N1CCC(Nc2c(NCCN3CCN(c4cccc(Cl)c4)CC3)c(=O)c2=O)CC1`, for which the inhibition is -1.7%.

As for `O=C(COc1ccc(Cl)cc1)Nc1ccccc1CO`, the inhibition was -29%. As for `N/C(=N\c1nc2ccccc2o1)NC(=O)C(Cc1ccccc1)N1C(=O)c2ccccc2C1=O` (stereo unspecified), the inhibition is 0.7%. Turning to `COc1ccccc1Oc1ccc(S(=O)(=O)Nc2cccnc2)cc1`, the inhibition was 13.8%. Turning to `O=C(Nc1ccc(-c2nnc(-c3ccccc3)o2)cc1)C1CCCO1` (stereo unspecified), the inhibition was -65.9%. The figure for `CCC(=O)Oc1cccc(C(=O)Nc2ccc(-c3nnc(-c4ccco4)o3)cc2)c1` is -79.8%; for `COC(=O)c1ccc(NC(=O)C(C)N2C(=O)c3ccccc3C2=O)cc1` (stereo unspecified) it is -11.5%.

Consider `COc1ccc(CC(=O)Nc2ccc(-c3nnc(-c4ccccc4)o3)cc2)cc1`, for which the inhibition was 59.5% (active). On to `COc1ccc(CCN2CNc3c(c(=O)n(C)c(=O)n3C)C2)cc1OC`, for which the inhibition is -1.5%. With `C=CCN(c1ccc(C(N)=O)cc1)S(C)(=O)=O`, the inhibition is -14.5%.

`CCOC(=O)Cc1csc(NC(=O)C(C)(C)C)n1`: the inhibition was -20.2%.

For `Fc1ccc2[nH]c3c(N4CCN(Cc5ccc6c(c5)OCO6)CC4)ncnc3c2c1`, the inhibition is 83.3% (active). Regarding `O=C(CN1C(=O)COc2ccccc21)NCCN1CCc2ccccc2C1`, the inhibition was 1.3%. Take `O=C(NCCc1ccc(Cl)cc1)C1CC(=O)N(C2CCCCC2)C1` (stereo unspecified): the inhibition was -13.3%.

Turning to `Cc1cccc(-c2noc(-c3ccc(F)cc3)n2)c1`, the inhibition was -77.6%. With `Cc1nnc(SCC(=O)N(C(C)C)C(C)C)nc1C`, the inhibition is 3.3%. The figure for `COc1ccc(N2CC(C)Cn3c2nc2c3c(=O)n(Cc3ccccc3F)c(=O)n2C)c(OC)c1` (stereo unspecified) is -2.3%; for `O=C(OC1CCOC1=O)c1ccc(-c2nc3ccccc3s2)s1` (stereo unspecified) it is 59.9% (active).

In the case of `COc1ccc(OCCCC(=O)Nc2nnc(C3CCCO3)s2)cc1` (stereo unspecified), the inhibition is -1.2%.

Regarding `CCCCCN(C(=O)NC(=O)Nc1ccccc1OC)S(C)(=O)=O`, the inhibition was -5.9%. The figure for `CC1CN(C2CCCCC2)c2nc3c(c(=O)n(C)c(=O)n3C)n2C1` (stereo unspecified) is -1.7%.

In the case of `CC(=O)c1c(N2CCOCC2)nc(=S)n(-c2cc(C)ccc2C)c1C`, the inhibition is -0.4%. Regarding `CCOC(=O)C1=C(C)NC(C)=C(C(=O)OCC)C1c1ccccn1`, the inhibition was 6.7%.

For `CCOC(=O)c1c(C(C#N)C#N)cc(C)nc1C`, the inhibition is -2.3%. The figure for `Cc1noc(/C=C/N(C)C)c1S(=O)(=O)N1CCCC(C(=O)NCc2ccco2)C1` (stereo unspecified) is 15%; for `OCCCNC(c1ccccc1)c1ccc(O)cc1` (stereo unspecified) it is -6.6%.

For the compound `CCOc1cccc(C(=O)Nc2cccnc2)c1`, the inhibition was -6.7%. For `C=C(C)CSc1nc(N)c2c3c(sc2n1)CCC3`, the inhibition was -51.4%. For the compound `COC(=O)c1ccc(NCC(=O)c2ccccc2)cc1`, the inhibition is -68.7%. For `COc1cc2cc(CN(CCN3CCCC3)C(=O)Nc3ccccc3Cl)c(=O)[nH]c2cc1OC`, the inhibition is 8.5%.

With `COc1ccc(OC)c(CNC(=O)C2CCCN(c3nc4ccccc4o3)C2)c1` (stereo unspecified), the inhibition was 9.1%. As for `O=C(NCCN1C(=O)C2C3C=CC(C3)C2C1=O)Nc1ccccn1` (stereo unspecified), the inhibition was -7.6%.

Take `CCOC(=O)C1=C(C)N=c2s/c(=C\C(=O)OC)c(=O)n2C1c1ccc(OC)cc1` (stereo unspecified): the inhibition was -6.9%.

For the compound `CCC(=O)N1CCN=C1SCc1ccc(F)cc1`, the inhibition is -14.3%. For the compound `CC[C@]1(O)C[C@@H]2CN(CCc3c([nH]c4ccccc34)[C@@](C(=O)OC)(c3cc4c(cc3OC)N(C)[C@H]3[C@@](O)(C(=O)OC)[C@H](OC(C)=O)[C@]5(CC)C=CCN6CC[C@]43[C@@H]65)C2)C1`, the inhibition is 73.1% (active). In the case of `CN(c1ccc(C(=O)NCCC2=CCCCC2)cc1)S(C)(=O)=O`, the inhibition was -55.4%. Consider `Fc1cc(F)c2nc(N3CCOCC3)sc2c1`, for which the inhibition was -52.6%. With `COc1ccc(N2C(=O)C3CCCN3C2c2cc(OC)c(OC)cc2OC)cc1` (stereo unspecified), the inhibition was 2.8%. Turning to `CC(C)(C)NC(=O)C(c1ccco1)N(Cc1ccc2c(c1)OCO2)C(=O)Cn1nnc2ccccc21` (stereo unspecified), the inhibition was -8.6%.
